A short description of assay [1]: NCI Yeast Anticancer Drug Screen. Data for the rad50 strain (AID 155).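 Further: 0% = growth of vehicle-only cultures of the same strain.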 Particulars: S. cerevisiae rad50 strain growth inhibition; at 50.0 µM; stronger effect = higher value. The method in brief: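 DNA repair mutant yeast, compound exposure, growth read-out; inhibition is taken relative to vehicle.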
Assay [2] is described as follows: NCI Yeast Anticancer Drug Screen. Data for the mec2-1 strain (AID 157). Particulars: S. cerevisiae mec2-1 strain, at 50.0 µM, stronger effect = higher value. A digest of the protocol: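 Readout is yeast growth inhibition, normalised to vehicle-treated controls, in the mec2-1 strain exposed to compound.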
A short description of assay [3]: NCI Yeast Anticancer Drug Screen. Data for the sgs1 mgt1 strain (AID 161).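 Further: 0% = growth of cultures given vehicle only.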 Particulars: S. cerevisiae sgs1 mgt1 strain, at 50.0 µM, stronger effect = higher value. The method in brief:
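This yeast growth screen uses a strain with defined DNA-repair lesions; compound-treated growth is compared with vehicle-treated growth.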

Assay [4] can be described thus: NCI Yeast Anticancer Drug Screen. Data for the cln2 rad14 strain (AID 165).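 Further: 0% = growth equal to vehicle treated cultures.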 Particulars: S. cerevisiae cln2 rad14 strain, at 50.0 µM, stronger effect = higher value. A digest of the protocol:
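Relative to vehicle controls, growth inhibition of compound-treated cln2 rad14 yeast was recorded.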

The nature of assay [5]: NCI Yeast Anticancer Drug Screen. Data for the bub3 strain (AID 167). Particulars: S. cerevisiae bub3 mutant strain, at 50.0 µM, stronger effect = higher value. A digest of the protocol: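 In this screen, a yeast mutant lacking normal mitotic checkpoint function is challenged with compound. Relative growth versus vehicle gives the inhibition value.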
The nature of assay [6]: NCI Yeast Anticancer Drug Screen. Data for the mlh1 rad18 strain (AID 175). Particulars: S. cerevisiae mlh1 rad18 strain growth inhibition; at 50.0 µM; stronger effect = higher value. The method in brief: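 Test agents were incubated with a yeast strain of defined genotype (DNA damage repair defect). Inhibition of growth was derived by comparison with vehicle-exposed cultures.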

Compounds without any hit were thinned out: in the full panel of roughly 79,000, 15% have a hit. A number with no mark means an inactive call. Activity calls are given as the source filed them. No stated cut-off is given here; in the data, active means growth inhibition above about 70%; inactive means the rest.

Turning to `CC1CCC2C(C)C3C(CC4C5CCC6CC(O)CCC6(C)C5CCC43C)N2C1` (stereo not given), the growth inhibition is 17.1% in assay [1]; 23.4% in assay [2]; 17.5% in assay [3]; -29.1% in assay [4]; -18.4% in assay [5]; 15.7% in assay [6].
With `CC(C)OP(=O)(OC(C)C)C(C)(C)O`, the growth inhibition in assay [1] is 2.8%; in assay [2] it was 3.8%; in assay [3], 12.9%; in assay [4] it was 21.3%; in assay [5] it was -1.35%; in assay [6], -32.1%.
On to `O=C(O)CCCC(=O)CCCC(=O)O`, for which the growth inhibition is 0.3% in assay [1]; 4.35% in assay [2]; 22.9% in assay [3]; 7.45% in assay [4]; 24.6% in assay [5]; 21.4% in assay [6].
Take `CCC[CH2][Sn]([CH2]CCC)[CH2]CCC.CCC[CH2][Sn]([CH2]CCC)[CH2]CCC`: the growth inhibition in assay [1] is 99.4% (active); in assay [2], 99.7% (active); in assay [3], 99.7% (active); in assay [4], 99.5% (active); in assay [5] it was 99.7% (active); in assay [6], 99.2% (active).
Turning to `Cc1cc(Nc2ccc(N(CCCl)CCCl)cc2)c(C)cc1O`, the growth inhibition was 31.7% in assay [1]; 10% in assay [2]; 5.75% in assay [3]; -5.85% in assay [4]; -4.15% in assay [5]; 6.8% in assay [6].
Take `O=C1NC2NC3NC(=O)NC3NC2N1` (stereo not given): the growth inhibition in assay [1] was 3.6%; in assay [2], 1.85%; in assay [3], 0.2%; in assay [4] it was -5.25%; in assay [5], 10.2%; in assay [6] it was -24.4%.
For the compound `NC(=O)C(Cl)c1ccccc1` (stereo not given), the growth inhibition was -17.2% in assay [1]; -25.9% in assay [2]; -24.8% in assay [3]; -23.6% in assay [4]; -23.9% in assay [5]; -9.15% in assay [6].
On to `CNCCc1ccc(O)c2ccc3ccc(OC)c(O)c3c12`, for which the growth inhibition in assay [1] is 2.5%; in assay [2] it was -7.25%; in assay [3], -14.2%; in assay [4] it was 5.25%; in assay [5], -17.3%; in assay [6], 4.05%.
As to `O=C1NC(=O)C(Cc2ccc3c(c2)OCO3)C(=O)N1`, the growth inhibition is -6.05% in assay [1]; -9.5% in assay [2]; 4.95% in assay [3]; -62.9% in assay [4]; 7.35% in assay [5]; 8.15% in assay [6].
As to `CC(C)NCC(O)c1ccc(Cl)c(Cl)c1` (stereo not given), the growth inhibition in assay [1] is -28.6%; in assay [2] it was -40%; in assay [3], -14%; in assay [4] it was 7.25%; in assay [5], -27.2%; in assay [6], -33.8%.
For `COc1cc(/C=C2\C(O)C3CCN2CC3)cc(OC)c1OC` (stereo not given), the growth inhibition in assay [1] is -9.25%; in assay [2] it was -2.15%; in assay [3], -5.6%; in assay [4], -8.65%; in assay [5], 9.1%; in assay [6] it was -6.8%.
Turning to `CC(C)c1cc2c(c(O)c1O)[C@@]1(C(=O)O)CCCC(C)(C)[C@@H]1CC2`, the growth inhibition in assay [1] was 91.8% (active); in assay [2], 93.5% (active); in assay [3], 93.3% (active); in assay [4], 92% (active); in assay [5], 92.3% (active); in assay [6], 92.3% (active).
For the compound `c1ccc(P2(c3ccccc3)=NSN=S=N2)cc1`, the growth inhibition in assay [1] was -4.75%; in assay [2], -8.7%; in assay [3], -8.65%; in assay [4], -16.6%; in assay [5], 1.35%; in assay [6], -1.45%.
With `Cc1ccc(N[N+](=O)[O-])nc1`, the growth inhibition in assay [1] is -7.25%; in assay [2] it was 8.55%; in assay [3], -1.15%; in assay [4], -10.2%; in assay [5], -3.15%; in assay [6], 14%.
In the case of `CCCCC[As](=O)(O)O`, the growth inhibition in assay [1] was 12.2%; in assay [2] it was -6.4%; in assay [3], 1.2%; in assay [4], -5.6%; in assay [5] it was 4.3%; in assay [6] it was 7.95%.
On to `COc1ccc2c(c1OC)C(=O)O[C@@H]2[C@H]1c2cc3c(cc2CCN1C)OCO3`, for which the growth inhibition was -8.75% in assay [1]; -4.8% in assay [2]; 0.95% in assay [3]; 6.75% in assay [4]; 4.8% in assay [5]; -43.5% in assay [6].
In the case of `O=[As](O)(O)CC(Br)CBr` (stereo not given), the growth inhibition in assay [1] was 5.5%; in assay [2] it was 12%; in assay [3], 5.95%; in assay [4], -7.3%; in assay [5], 41.1%; in assay [6] it was -3.4%.
As to `O=C1NCC2C3CCC(O3)C12` (stereo not given), the growth inhibition is -6.3% in assay [1]; -16.1% in assay [2]; 7.95% in assay [3]; -10.2% in assay [4]; -17.4% in assay [5]; -12.1% in assay [6].
For the compound `CCOC(=O)C1=C(C)/C(=C\c2[nH]c(C)c(C(=O)OCC)c2C)N=C1C`, the growth inhibition is 8.95% in assay [1]; 13.7% in assay [2]; 23% in assay [3]; 8.95% in assay [4]; 19.5% in assay [5]; 19.9% in assay [6].
For the compound `O=S(=O)(F)c1ccccc1C[P+](c1ccccc1)(c1ccccc1)c1ccccc1`, the growth inhibition is 84.2% (active) in assay [1]; 86% (active) in assay [2]; 66% in assay [3]; 66.7% in assay [4]; 82.8% (active) in assay [5]; 91% (active) in assay [6].

Source of the values: PubChem BioAssay (NCI).
